# From PubChem BioAssay AID493056 (National Center for Advancing Translational Sciences (NCATS), 2011)
# Out of some 360,000 compounds screened, about 2,400 (0.67%) were called active. This is one part of a sample in which actives are shown more often than they occur. Unmarked numbers belong to inactive results. Cut-off read from the data, not from the text of the source: active = enhancement above about 30%; inactive = the rest.
# Biological target: Thyrotropin-releasing hormone receptor (Homo sapiens) (UniProt P34981)
# Sequence (P34981 whole entry, looked up): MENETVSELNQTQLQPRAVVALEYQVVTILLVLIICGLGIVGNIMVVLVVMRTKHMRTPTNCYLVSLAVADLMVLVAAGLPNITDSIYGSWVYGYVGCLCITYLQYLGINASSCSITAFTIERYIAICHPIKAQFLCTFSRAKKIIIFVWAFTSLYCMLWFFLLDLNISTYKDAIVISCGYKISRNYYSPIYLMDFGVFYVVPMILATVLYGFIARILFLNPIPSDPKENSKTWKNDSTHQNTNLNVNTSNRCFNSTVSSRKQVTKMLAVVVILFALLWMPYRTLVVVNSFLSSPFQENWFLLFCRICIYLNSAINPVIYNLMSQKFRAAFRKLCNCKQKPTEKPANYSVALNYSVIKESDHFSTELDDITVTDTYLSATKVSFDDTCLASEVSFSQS
# Test: qHTS for Small Molecule Agonists and Allosteric Enhancers of Human TRH Receptor: Primary Screen for Enhancers; note: 0% is about no effect
# Details: TRHR cells, fluo-8 calcium fluorescence, EC20 TRH enhancement; at 2 µM; stronger effect = higher value
# Text: NIH Chemical Genomics Center [NCGC] NIH Molecular Libraries Probe Centers Network [MLPCN] MLPCN Grant: MH089816-01 Assay Submitter (PI): Marvin Gershengorn This project aims to identify small drug-like molecules that activate (agonists) the thyrotropin releasing hormone (TRH) receptor (TRHR) or enhance its TRH-stimulated activity (allosteric enhancers). TRHR, a drug-accessible cell surface receptor expressed in specific brain regions, and its ligand TRH have been implicated in several central nervous system disorders, including depression and anxiety. Small molecule TRHR agonists or allosteric enhancers that are metabolically stable and able to cross the blood-brain barrier might serve as probes to elucidate the roles of brain TRH receptors in animal models, and might be valuable as lead compounds for the development of drugs to treat patients with central nervous system disorders. Upon TRHR-Gq activation in TRHR cells, intracellular calcium is released from stores in the endoplasmic reticulum. […] This primary screen measures compound-induced enhancement of an EC20 stimulation of the receptor by its native ligand.
# For the HTS assay freshly prepared cells are plated at a density of 2000/well in 3 ul of complete DMEM medium containing 10% serum in 1536-well plates and cultured over night at 37 C in a humidified incubator with 5% CO2. The next day, 2 ul of a no wash calcium dye (ABD Bioquest) was added to the cells and plates were incubated at room temperature for 1 hour. For the assay, assay plates were loaded into the FDSS kinetic plate reader. A 10 cycle (1 second/cycle) baseline measurement is taken and then the FDSS online 1536 pintool delivers 23 nl of compound library (as well as TRH controls) to the plate. The plate is measured for kinetically at 1 cycle/sec for 180 seconds and is considered to be the agonist portion of the assay (eg, compounds which activate a positive calcium response during this portion are flagged as potential agonists). Following the 180 second read, 1 ul of either an EC20 (positive modulation assay) is delivered by an onboard pipette head. Measurements are taken kinetically for an additional 180 seconds. TRHR FDSS Screening Protocol 1. Reagent, 3 uL 2000 cells/well 1536 TC treated Black plate in media containing 10% FCS 2. Time, 18 hours, 33.5C 5% CO2 (cells grown at 37C) 3. Reagent, 2 uL ABD fluo-8 Ca dye 4. Time, 30 min-1.5hrs hours, Room temp (6 plates/batch) 5. Detector, EX 480/EM 530C, FDSS 10 cycles baseline (1sec/cycle) 6. Compound, 23 nL of stock solution from library 7. Detector, EX 480/EM 530C, FDSS 230 cycles (1sec/cycle) Agonist mode 8. Compound, 1 ul EC20 of TRH made up in HEPES HBSS, 10 nM final 9. Detector, EX 480/EM 530C, FDSS 100 cycles (1sec/cycle) Potentiator mode
row,SMILES,enhancement
1,CCOP(=S)(OCC)C(O)CCCCCn1c(=O)c(F)cn(C2CCCO2)c1=O (stereo not given),31.8% (active)
2,Cc1ccc(-c2nc3ccccc3c(=O)n2-c2ccc(Br)cn2)cc1,3.56%
3,Cc1ccc(-n2c(/C=C/c3cccc(C(F)(F)F)c3)nc3ccccc3c2=O)cc1,-5.54%
4,C[N+]1(C)CCOC(O)(c2ccc(-c3ccc(C4(O)C[N+](C)(C)CCO4)cc3)cc2)C1 (stereo not given),36.7% (active)
5,Cc1cccc(Cn2cccc(C(=O)Nc3ccc4c(c3)OCCO4)c2=O)c1,-1%
6,CCC(C)n1c(O)c(/C=N/Nc2nc3c(c(=O)n(C)c(=O)n3C)n2C)c(=O)[nH]c1=S (stereo not given),-2.9%
7,CC(C)Oc1cccc(C(=O)C2CCCN(C3CCOCC3)C2)c1 (stereo not given),5.95%
8,O=C(OCCN1CCOCC1)C1(c2ccccc2)CCCC1,-3.33%
9,C/C(CCc1c[nH]c2ccccc12)=N\O,30.5% (active)
10,CCC/C(=N\O)c1c[nH]c2ccccc12,-0.263%
11,CC(C)N(CC#CCC1(O)c2ccccc2-c2ccccc21)C(C)C,-0.877%
12,O=C(c1cc(S(=O)(=O)N2CCOCC2)ccc1F)N1CCC2(CC1)OCCO2,5.79%
13,COc1ccc(CNCCc2c[nH]c3ccccc23)cc1OC,8.12%
14,CC(C)c1ccc(OCC(=O)N2CCN(C)CC2)c(Br)c1,-3.04%
15,CC(C)(C)c1ccc(OC(=O)N2CCCCC2)cc1,2.54%
